Assay results as given in the supplement of paper PMC12669032.

Experiments:
Assay in all cases: growth AUC relative to DMSO control (median of replicates) (fraction); higher = more growth (less inhibition), active = hit call of the paper
Settings in all cases: 20 µM; 24 h;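 active = AUC reduced over 20% with Padj below 0.05 in at least 2 of 3 replicates; inactive = otherwise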
Akkermansia muciniphila = system: Akkermansia muciniphila
In short: (§1)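 Each value is the median of three biological replicates, grown on separate days, of a gut bacterial monoculture incubated anaerobically at 37 °C in mGAM with 20 µM compound (1% DMSO). Cultures started at OD600 0.05 and were read at OD600 hourly for 24 h, with the minimum OD set to 0. Area under the growth curve was normalised to the plate median of solvent-only wells, or to row and column medians on the industrial chemical plate.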

Bacteroides caccae = system: Bacteroides caccae
In short: as §1

Bacteroides clarus = system: Bacteroides clarus
In short: as §1

Bacteroides dorei = system: Bacteroides dorei
In short: as §1

Bacteroides stercoris = system: Bacteroides stercoris
In short: as §1

[1] = system: Bacteroides thetaiotaomicron
In short: as §1

Bacteroides uniformis = system: Bacteroides uniformis
In short: as §1

[2] = system: Bifidobacterium longum subsp. longum
In short: as §1

Clostridium difficile = system: Clostridium difficile
In short: as §1

Collinsella aerofaciens = system: Collinsella aerofaciens
In short: as §1

Coprococcus comes = system: Coprococcus comes
In short: as §1

Escherichia coli ED1a = system: Escherichia coli ED1a
In short: as §1

Escherichia coli IAI1 = system: Escherichia coli IAI1
In short: as §1

Eubacterium rectale = system: Eubacterium rectale
In short: as §1

[3] = system: Fusobacterium nucleatum subsp. animalis
In short: as §1

Lactobacillus gasseri = system: Lactobacillus gasseri
In short: as §1

Lactobacillus paracasei = system: Lactobacillus paracasei
In short: as §1

Odoribacter splanchnicus = system: Odoribacter splanchnicus
In short: as §1

[4] = system: Parabacteroides distasonis
In short: as §1

Parabacteroides merdae = system: Parabacteroides merdae
In short: as §1

Measured: growth AUC

CC1(C)C(C=C(Cl)Cl)C1C(=O)OCc1cccc(Oc2ccccc2)c1 (mixture of isomers)
inactive: Akkermansia muciniphila 1.02 | Bacteroides caccae 0.991 | Bacteroides clarus 0.98 | Bacteroides dorei 1.01 | Bacteroides stercoris 1.07 | [1] 1.02 | Bacteroides uniformis 1.03 | [2] 0.957 | Clostridium difficile 1.01 | Collinsella aerofaciens 0.942 | Coprococcus comes 0.964 | Escherichia coli ED1a 1.02 | Escherichia coli IAI1 0.98 | Eubacterium rectale 0.911 | [3] 0.954 | Lactobacillus gasseri 0.864 | Lactobacillus paracasei 1.01 | Odoribacter splanchnicus 0.977 | [4] 1 | Parabacteroides merdae 0.951

N#Cc1sc2c(=O)c3ccccc3c(=O)c=2sc1C#N
inactive: Akkermansia muciniphila 0.95 | Bacteroides caccae 0.982 | Bacteroides clarus 0.948 | Bacteroides dorei 0.979 | Bacteroides stercoris 0.783 | [1] 0.974 | Bacteroides uniformis 0.882 | [2] 0.84 | Clostridium difficile 0.968 | Collinsella aerofaciens 1.09 | Coprococcus comes 0.921 | Escherichia coli ED1a 0.945 | Escherichia coli IAI1 0.957 | Eubacterium rectale 0.911 | [3] 0.881 | Lactobacillus gasseri 1.01 | Lactobacillus paracasei 0.875 | Odoribacter splanchnicus 0.926 | [4] 0.928 | Parabacteroides merdae 0.968

CCNP(=S)(OC)O/C(C)=C/C(=O)OC(C)C (stereo not given)
inactive: Akkermansia muciniphila 0.983 | Bacteroides caccae 0.966 | Bacteroides clarus 0.957 | Bacteroides dorei 0.998 | Bacteroides stercoris 1 | [1] 0.953 | Bacteroides uniformis 0.993 | [2] 0.983 | Clostridium difficile 0.986 | Collinsella aerofaciens 1.01 | Coprococcus comes 0.987 | Escherichia coli ED1a 1 | Escherichia coli IAI1 0.951 | Eubacterium rectale 1.13 | [3] 0.981 | Lactobacillus gasseri 0.968 | Lactobacillus paracasei 0.994 | Odoribacter splanchnicus 0.956 | [4] 0.991 | Parabacteroides merdae 0.963

COC(C)(C)CCCC(C)C/C=C/C(C)=C/C(=O)OC(C)C (stereo not given)
inactive: Akkermansia muciniphila 0.867 | Bacteroides caccae 1 | Bacteroides clarus 0.989 | Bacteroides dorei 0.996 | Bacteroides stercoris 1.03 | [1] 0.981 | Bacteroides uniformis 0.963 | [2] 0.987 | Clostridium difficile 1.02 | Collinsella aerofaciens 1.04 | Coprococcus comes 1.01 | Escherichia coli ED1a 1.01 | Escherichia coli IAI1 1 | Eubacterium rectale 0.831 | [3] 1 | Lactobacillus gasseri 1.04 | Lactobacillus paracasei 1.04 | Odoribacter splanchnicus 0.999 | [4] 1 | Parabacteroides merdae 1

CC1(C)[C@H](C(=O)O[C@H](C#N)c2cccc(Oc3ccccc3)c2)[C@@H]1/C=C\C(=O)OC(C(F)(F)F)C(F)(F)F
inactive: Akkermansia muciniphila 0.955 | Bacteroides caccae 1.01 | Bacteroides clarus 0.976 | Bacteroides dorei 1.02 | Bacteroides stercoris 0.92 | [1] 1.03 | Bacteroides uniformis 1.01 | [2] 0.931 | Clostridium difficile 1.03 | Collinsella aerofaciens 1.07 | Coprococcus comes 1.03 | Escherichia coli ED1a 1.01 | Escherichia coli IAI1 1.1 | Eubacterium rectale 0.984 | [3] 0.986 | Lactobacillus gasseri 1.12 | Lactobacillus paracasei 0.984 | Odoribacter splanchnicus 1.03 | [4] 0.994 | Parabacteroides merdae 1.01

COP(=O)(NC(C)=O)SC (stereo not given)
inactive: Akkermansia muciniphila 0.941 | Bacteroides caccae 1.01 | Bacteroides clarus 0.993 | Bacteroides dorei 0.992 | Bacteroides stercoris 1.02 | [1] 0.978 | Bacteroides uniformis 0.979 | [2] 0.96 | Clostridium difficile 1.01 | Collinsella aerofaciens 1.04 | Coprococcus comes 0.979 | Escherichia coli ED1a 1.01 | Escherichia coli IAI1 0.993 | Eubacterium rectale 0.921 | [3] 0.99 | Lactobacillus gasseri 1.1 | Lactobacillus paracasei 1.02 | Odoribacter splanchnicus 0.999 | [4] 1.06 | Parabacteroides merdae 1.01

NC(=O)/N=C1/SCCN1Cc1ccc(Cl)nc1
inactive: Akkermansia muciniphila 0.782 | Bacteroides caccae 1.01 | Bacteroides clarus 0.999 | Bacteroides dorei 0.979 | Bacteroides stercoris 1.04 | [1] 0.978 | Bacteroides uniformis 1.01 | [2] 1.03 | Clostridium difficile 1 | Collinsella aerofaciens 1.01 | Coprococcus comes 0.965 | Escherichia coli ED1a 0.999 | Escherichia coli IAI1 0.997 | Eubacterium rectale 1.02 | [3] 0.984 | Lactobacillus gasseri 0.995 | Lactobacillus paracasei 0.975 | Odoribacter splanchnicus 1.03 | [4] 0.992 | Parabacteroides merdae 0.984

O=C(NC(=O)c1c(F)cccc1F)Nc1ccc(CO/N=C(\c2ccc(Cl)cc2)C2CC2)cc1
inactive: Akkermansia muciniphila 1.02 | Bacteroides caccae 0.994 | Bacteroides clarus 0.955 | Bacteroides dorei 1.01 | Bacteroides stercoris 0.981 | [1] 0.996 | Bacteroides uniformis 0.983 | [2] 0.959 | Clostridium difficile 0.983 | Collinsella aerofaciens 0.963 | Coprococcus comes 0.988 | Escherichia coli ED1a 1 | Escherichia coli IAI1 0.986 | Eubacterium rectale 0.952 | [3] 0.997 | Lactobacillus gasseri 0.963 | Lactobacillus paracasei 0.962 | Odoribacter splanchnicus 1.01 | [4] 1.04 | Parabacteroides merdae 0.975

O=P(Oc1ccccc1)(Oc1ccccc1)Oc1ccccc1
inactive: Akkermansia muciniphila 0.805 | Bacteroides caccae 0.898 | Bacteroides clarus 0.958 | Bacteroides dorei 0.96 | [1] 0.901 | Bacteroides uniformis 0.923 | [2] 0.919 | Clostridium difficile 1 | Collinsella aerofaciens 1.02 | Coprococcus comes 0.937 | Escherichia coli ED1a 1 | Escherichia coli IAI1 0.993 | Eubacterium rectale 0.977 | [3] 0.828 | Lactobacillus gasseri 0.943 | Lactobacillus paracasei 0.958 | Odoribacter splanchnicus 1.01 | Parabacteroides merdae 0.842
active: Bacteroides stercoris 0.755 | [4] 0.594

COP(=S)(OC)SC(CC(=O)O)C(=O)O (stereo not given)
inactive: Akkermansia muciniphila 0.974 | Bacteroides caccae 1.01 | Bacteroides clarus 0.963 | Bacteroides dorei 0.986 | Bacteroides stercoris 1.06 | [1] 0.991 | Bacteroides uniformis 0.99 | [2] 1.01 | Clostridium difficile 1 | Collinsella aerofaciens 1.05 | Coprococcus comes 1.01 | Escherichia coli ED1a 1.02 | Escherichia coli IAI1 0.974 | Eubacterium rectale 0.884 | [3] 1.01 | Lactobacillus gasseri 1.03 | Lactobacillus paracasei 0.972 | Odoribacter splanchnicus 1.14 | [4] 0.956 | Parabacteroides merdae 0.976

CC1COC(Cn2cncn2)(c2ccc(Oc3ccc(Cl)cc3)cc2Cl)O1 (stereo not given)
active: Coprococcus comes 0.72 | Eubacterium rectale 0.723
inactive: Akkermansia muciniphila 1.03 | Bacteroides caccae 0.868 | Bacteroides clarus 0.898 | Bacteroides dorei 0.91 | Bacteroides stercoris 1.12 | [1] 0.854 | Bacteroides uniformis 0.839 | [2] 0.938 | Clostridium difficile 0.881 | Collinsella aerofaciens 0.977 | Escherichia coli ED1a 0.979 | Escherichia coli IAI1 1 | [3] 0.983 | Lactobacillus gasseri 0.952 | Lactobacillus paracasei 0.986 | Odoribacter splanchnicus 0.904 | [4] 0.801 | Parabacteroides merdae 0.871

Cc1c(N)cccc1N
inactive: Akkermansia muciniphila 0.946 | Bacteroides caccae 0.969 | Bacteroides clarus 1.04 | Bacteroides dorei 1 | Bacteroides stercoris 1.18 | [1] 0.992 | Bacteroides uniformis 1 | [2] 1 | Clostridium difficile 1 | Collinsella aerofaciens 1.04 | Coprococcus comes 1.01 | Escherichia coli ED1a 0.995 | Escherichia coli IAI1 0.981 | Eubacterium rectale 1.01 | [3] 1.04 | Lactobacillus gasseri 1.01 | Lactobacillus paracasei 0.991 | Odoribacter splanchnicus 0.938 | [4] 0.995 | Parabacteroides merdae 1.01

Cc1ccc(N(SC(F)(Cl)Cl)S(=O)(=O)N(C)C)cc1
inactive: Akkermansia muciniphila 0.918 | Bacteroides caccae 1 | Bacteroides clarus 1 | Bacteroides dorei 1.04 | Bacteroides stercoris 1.02 | [1] 1.02 | Bacteroides uniformis 1.03 | [2] 1.03 | Clostridium difficile 0.991 | Collinsella aerofaciens 0.989 | Coprococcus comes 1.02 | Escherichia coli ED1a 0.974 | Escherichia coli IAI1 0.982 | Eubacterium rectale 1.03 | [3] 1 | Lactobacillus gasseri 1.07 | Lactobacillus paracasei 1 | Odoribacter splanchnicus 1.02 | [4] 1.06 | Parabacteroides merdae 1.04

Cc1cc(Cl)ccc1OCC(=O)O
inactive: Akkermansia muciniphila 1.02 | Bacteroides caccae 0.996 | Bacteroides clarus 1.01 | Bacteroides dorei 0.933 | Bacteroides stercoris 0.945 | [1] 1.02 | Bacteroides uniformis 1 | [2] 1.1 | Clostridium difficile 0.967 | Collinsella aerofaciens 1.04 | Coprococcus comes 1.02 | Escherichia coli ED1a 1.02 | Escherichia coli IAI1 1 | Eubacterium rectale 0.984 | [3] 1.07 | Lactobacillus gasseri 1.05 | Lactobacillus paracasei 1.04 | Odoribacter splanchnicus 1.05 | [4] 1.01 | Parabacteroides merdae 1.04

O=C1C2(Cl)C3(Cl)C4(Cl)C(Cl)(Cl)C5(Cl)C3(Cl)C1(Cl)C5(Cl)C24Cl (stereo not given)
inactive: Akkermansia muciniphila 0.849 | Escherichia coli ED1a 0.98 | Escherichia coli IAI1 0.969 | Eubacterium rectale 0.696 | [3] 0.757
active: Bacteroides caccae 0.0318 | Bacteroides clarus 0.02 | Bacteroides dorei 0.0186 | Bacteroides stercoris 0.00866 | [1] 0.0105 | Bacteroides uniformis 0.0112 | [2] 0.28 | Clostridium difficile 0.0161 | Collinsella aerofaciens 0.0984 | Coprococcus comes 0.0378 | Lactobacillus gasseri 0.135 | Lactobacillus paracasei 0.061 | Odoribacter splanchnicus 0.0248 | [4] 0.0157 | Parabacteroides merdae 0.0229

CC(=O)O.CC(=O)O.CC(=O)O.NC(N)=NCCCCCCCCNCCCCCCCCN=C(N)N
active: Bacteroides caccae 0.639 | Bacteroides clarus 0.523 | Bacteroides dorei 0.0196 | Bacteroides stercoris 0.0269 | [1] 0.0154 | Bacteroides uniformis 0.158 | [2] 0.195 | Coprococcus comes 0.0653 | Eubacterium rectale 0.0201 | Odoribacter splanchnicus 0.0272 | [4] 0.213 | Parabacteroides merdae 0.025
inactive: Akkermansia muciniphila 0.692 | Clostridium difficile 0.869 | Collinsella aerofaciens 0.871 | Escherichia coli ED1a 0.966 | Escherichia coli IAI1 0.822 | [3] 0.729 | Lactobacillus gasseri 0.89 | Lactobacillus paracasei 0.834
